What is called AC50 is the concentration at which the activity in the assay is half-maximal.

The source of these data is PubChem BioAssay (EPA / NIEHS).

What all share (settings): mRNA level, 48 h; actives raise or lower the signal
Read-out in assay [1]: Nuclear factor NF-kappa-B p105 subunit (Homo sapiens) (UniProt P19838)
In words: LTEA_HepaRG_NFKB1: Life Technologies and Expression Analysis (LTEA) Assay for Nuclear Factor Kappa B Subunit 1 (NFKB1) using HepaRG (AID 2283521). In short, it runs like this: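 Differentiated human HepaRG cells in serum-free induction medium with 0.5% DMSO were exposed for 48 h to eight half-log concentrations, top 100 uM, in duplicate. NFKB1 mRNA measured by Fluidigm TaqMan qRT-PCR, normalised to ACTB, GAPDH and POLR2A; bidirectional fit versus DMSO.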

Read-out in assay [2]: Protein phosphatase 2A (PPP2R4), PTPA (gene 5524)
In words: LTEA_HepaRG_PPP2R4: Life Technologies and Expression Analysis (LTEA) Assay for Protein phosphatase 2A (PPP2R4) using HepaRG (AID 2283522). In short, it runs like this: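 Using HepaRG cultures maintained in 0.5% DMSO, chemicals are tested 48 h at up to 100 uM in duplicate. Induction or suppression of PPP2R4 mRNA, measured by qRT-PCR, is fitted bidirectionally against the vehicle baseline.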

Read-out in assay [3]: Phosphatase and tensin (PTEN), PTEN (gene 5728)
In words: LTEA_HepaRG_PTEN: Life Technologies and Expression Analysis (LTEA) Assay for Phosphatase and tensin (PTEN) using HepaRG (AID 2283523). Summed up:
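Read-out: TaqMan qRT-PCR of PTEN transcript, normalized to three housekeeping genes, fitted in both directions against 0.5% DMSO. Differentiated human HepaRG cultures received chemicals for 48 h, eight-point half-log series topping at 100 uM.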

Read-out in assay [4]: solute carrier (SLC22A1), SLC22A1 (gene 6580)
Description: LTEA_HepaRG_SLC22A1: Life Technologies and Expression Analysis (LTEA) Assay for solute carrier (SLC22A1) using HepaRG (AID 2283524). Summed up:
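Transcript level of SLC22A1 quantified by qRT-PCR (normalized to three housekeeping genes) after 48 h chemical exposure of HepaRG cells, eight concentrations up to 100 µM, half-log steps, 0.5% DMSO vehicle. Gain or loss relative to DMSO fitted bidirectionally.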

Read-out in assay [5]: Pyruvate Dehydrogenase Kinase 4 (PDK4), PDK4 (gene 5166)
In words: LTEA_HepaRG_PDK4: Life Technologies and Expression Analysis (LTEA) Assay for Pyruvate Dehydrogenase Kinase 4 (PDK4) using HepaRG (AID 2283525). Summed up:
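Readout is qRT-PCR of PDK4 transcript, normalized to three housekeeping genes, with bidirectional fitting against 0.5% DMSO vehicle. Differentiated HepaRG cells were treated 48 h in serum-free induction medium, duplicate wells, eight-point half-log series topping at 100 uM.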

Read-out in assay [6]: NAD(P)H dehydrogenase [quinone] 1 (NQO1), NQO1 (gene 1728)
Description: LTEA_HepaRG_NQO1: Life Technologies and Expression Analysis (LTEA) Assay for NAD(P)H dehydrogenase [quinone] 1 (NQO1) using HepaRG (AID 2283526). Summed up: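 In this assay, gene expression is read by qRT-PCR after 48 h exposure of HepaRG cells to eight concentrations (max 100 uM, half-log) in 0.5% DMSO. Each chemical runs in duplicate, and activity is scored relative to vehicle.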

Read-out in assay [7]: Nuclear factor erythroid 2-related factor 2 (Homo sapiens) (UniProt Q16236)
Description: LTEA_HepaRG_NFE2L2: Life Technologies and Expression Analysis (LTEA) Assay for Nuclear factor erythroid 2-related factor 2 (NFE2L2) Transcription Factor using HepaRG (AID 2283527).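 As to outcome: TaqMan qRT-PCR transcript level normalised to ACTB GAPDH and POLR2A housekeeping genes.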 In short, it runs like this: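 NFE2L2 transcript level was read by qRT-PCR (housekeeping ACTB/GAPDH/POLR2A normalisation) after 48 h chemical treatment of HepaRG in serum-free induction medium. Duplicate 8-point half-log curves, top 100 uM, 0.5% DMSO vehicle; up- or down-regulation fitted against vehicle.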

Read-out in assay [8]: succinate dehydrogenase complex iron sulfur subunit B (SDHB), SDHB (gene 6390)
Description: LTEA_HepaRG_SDHB: Life Technologies and Expression Analysis (LTEA) Assay for succinate dehydrogenase complex iron sulfur subunit B (SDHB) using HepaRG (AID 2283528). Summed up: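 HepaRG cells (~100,000/well, plated 48 h) exposed in duplicate for 48 h in serum-free induction medium to 8-point half-log series from 100 uM in 0.5% DMSO; mRNA by qRT-PCR normalised to ACTB, GAPDH, POLR2A; bidirectional fit versus DMSO.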

Read-out in assay [9]: Signal transducer and activator of transcription 3 (Homo sapiens) (UniProt P40763)
In words: LTEA_HepaRG_STAT3: Life Technologies and Expression Analysis (LTEA) Assay for Signal transducer and activator of transcription (STAT3) using HepaRG (AID 2283529). In short, it runs like this: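 STAT3 transcript quantified by qRT-PCR against three housekeeping genes (ACTB, GAPDH, POLR2A), fitted both directions relative to DMSO. HepaRG cultures exposed 48 h to eight half-log concentrations, top 100 uM, 0.5% DMSO, serum-free induction medium.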

Read-out in assay [10]: solute carrier (SLCO1B1), SLCO1B1 (gene 10599)
Description: LTEA_HepaRG_SLCO1B1: Life Technologies and Expression Analysis (LTEA) Assay for solute carrier (SLCO1B1) using HepaRG (AID 2283530). Summed up:
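SLCO1B1 transcript levels were quantified by TaqMan qRT-PCR using three housekeeping genes for normalization. This followed 48 h chemical exposure (100 uM top, half-log, 8 points, 0.5% DMSO) of HepaRG liver cells, with gain or loss fitted relative to DMSO.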

Read-out in assay [11]: sulfotransferase 2A1 (SULT2A1), SULT2A1 (gene 6822)
In words: LTEA_HepaRG_SULT2A1: Life Technologies and Expression Analysis (LTEA) Assay for sulfotransferase 2A1 (SULT2A1) using HepaRG (AID 2283531). Summed up: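 Expression change of SULT2A1, by qRT-PCR with three housekeeping-gene normalization, was scored bidirectionally versus DMSO. Cells: differentiated HepaRG, dosed in duplicate for 48 h across 8 points, highest 100 µM, half-log dilution, 0.5% DMSO.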

Read-out in assay [12]: Transforming Growth Factor (TGFB1), TGFB1 (gene 7040)
In words: LTEA_HepaRG_TGFB1: Life Technologies and Expression Analysis (LTEA) Assay for Transforming Growth Factor (TGFB1) Transporter using HepaRG (AID 2283533). In short, it runs like this:
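TGFB1 transcript measured by qRT-PCR with normalisation to three housekeeping genes (ACTB, GAPDH, POLR2A); human HepaRG line treated in duplicate for 48 hr with an 8-point series topping at 100 uM, 0.5% DMSO vehicle, bidirectionally fitted.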

Read-out in assay [13]: TIMP1, TIMP1 (gene 7076)
Description: LTEA_HepaRG_TIMP1: Life Technologies and Expression Analysis (LTEA) Assay for TIMP1 using HepaRG (AID 2283534). Summed up:
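Bidirectional change in TIMP1 transcript versus 0.5% DMSO, measured by TaqMan qRT-PCR with three housekeeping genes for normalization. HepaRG human liver cells dosed 48 h in duplicate, top concentration 100 uM with half-log dilutions.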

Read-out in assay [14]: Tumor necrosis factor receptor 1 (TNFRSF1A), TNFRSF1A (gene 7132)
In words: LTEA_HepaRG_TNFRSF1A: Life Technologies and Expression Analysis (LTEA) Assay for Tumor necrosis factor receptor 1 (TNFRSF1A) using HepaRG (AID 2283535). Summed up:
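mRNA measured by qRT-PCR (TaqMan, Fluidigm arrays) against ACTB/GAPDH/POLR2A housekeepers after 48 h chemical exposure of HepaRG cells. Top concentration 100 uM, half-log 8-point series, duplicates; vehicle 0.5% DMSO, both fit directions.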

Read-out in assay [15]: Cellular tumor antigen p53 (Homo sapiens) (UniProt P04637)
Description: LTEA_HepaRG_TP53: Life Technologies and Expression Analysis (LTEA) Assay for Tumor Protein P53 (TP53) using HepaRG (AID 2283537). In short, it runs like this: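 Differentiated HepaRG cells in serum-free induction medium exposed 48 h in duplicate to 8 half-log concentrations, top 100 uM, 0.5% DMSO. TP53 mRNA by TaqMan qRT-PCR (Fluidigm), normalized to ACTB, GAPDH, POLR2A; fitted bidirectionally versus DMSO.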

Read-out in assay [16]: UDP glucuronosyltransferase (UGT1A1), UGT1A1 (gene 54658)
In words: LTEA_HepaRG_UGT1A1: Life Technologies and Expression Analysis (LTEA) Assay for UDP glucuronosyltransferase (UGT1A1) using HepaRG (AID 2283538). In short, it runs like this: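 mRNA induction or loss of UGT1A1, by TaqMan qRT-PCR, in duplicate HepaRG wells after 48 h exposure to half-log dilutions topping at 100 uM; DMSO (0.5%) served as baseline.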

Read-out in assay [17]: UDP glucuronosyltransferase (UGT1A6), UGT1A6 (gene 54578)
Description: LTEA_HepaRG_UGT1A6: Life Technologies and Expression Analysis (LTEA) Assay for UDP glucuronosyltransferase (UGT1A6) using HepaRG (AID 2283539). In short, it runs like this:
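Expression was quantified by TaqMan qRT-PCR on Fluidigm arrays with ACTB/GAPDH/POLR2A normalization and bidirectional fitting against 0.5% DMSO. HepaRG cells (~100,000/well) were treated in duplicate for 48 h at eight half-log concentrations up to 100 uM in serum-free induction medium.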

Read-out in assay [18]: X-box binding protein 1 (XBP1), XBP1 (gene 7494)
Description: LTEA_HepaRG_XBP1: Life Technologies and Expression Analysis (LTEA) Assay for X-box binding protein 1 (XBP1) using HepaRG (AID 2283540). Summed up: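 XBP1 transcript by qRT-PCR (housekeeping-normalized: ACTB, GAPDH, POLR2A) after 48 h chemical treatment of HepaRG cells, 8-point half-log series topping at 100 uM, vehicle 0.5% DMSO. Gain and loss of signal fitted relative to DMSO.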

Read-out in assay [19]: Transforming Growth Factor (TGFA), TGFA (gene 7039)
In words: LTEA_HepaRG_TGFA: Life Technologies and Expression Analysis (LTEA) Assay for Transforming Growth Factor (TGFA) using HepaRG (AID 2283532). Summed up:
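TGFA transcript quantified by qRT-PCR (Fluidigm arrays) against three housekeeping genes, after 48 hours chemical treatment of HepaRG cells. Top concentration 100 uM with half-log dilutions, 8 points, duplicates, 0.5% DMSO.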

Calls of active or inactive are those of the source. The calls were made as follows: active = hit-call score of the fitted dose curve at least 0.9, where 1 is the maximum; inactive = score below 0.9.

Nuclear factor NF-kappa-B p105 subunit (Homo sapiens), sequence (P19838 whole entry, looked up): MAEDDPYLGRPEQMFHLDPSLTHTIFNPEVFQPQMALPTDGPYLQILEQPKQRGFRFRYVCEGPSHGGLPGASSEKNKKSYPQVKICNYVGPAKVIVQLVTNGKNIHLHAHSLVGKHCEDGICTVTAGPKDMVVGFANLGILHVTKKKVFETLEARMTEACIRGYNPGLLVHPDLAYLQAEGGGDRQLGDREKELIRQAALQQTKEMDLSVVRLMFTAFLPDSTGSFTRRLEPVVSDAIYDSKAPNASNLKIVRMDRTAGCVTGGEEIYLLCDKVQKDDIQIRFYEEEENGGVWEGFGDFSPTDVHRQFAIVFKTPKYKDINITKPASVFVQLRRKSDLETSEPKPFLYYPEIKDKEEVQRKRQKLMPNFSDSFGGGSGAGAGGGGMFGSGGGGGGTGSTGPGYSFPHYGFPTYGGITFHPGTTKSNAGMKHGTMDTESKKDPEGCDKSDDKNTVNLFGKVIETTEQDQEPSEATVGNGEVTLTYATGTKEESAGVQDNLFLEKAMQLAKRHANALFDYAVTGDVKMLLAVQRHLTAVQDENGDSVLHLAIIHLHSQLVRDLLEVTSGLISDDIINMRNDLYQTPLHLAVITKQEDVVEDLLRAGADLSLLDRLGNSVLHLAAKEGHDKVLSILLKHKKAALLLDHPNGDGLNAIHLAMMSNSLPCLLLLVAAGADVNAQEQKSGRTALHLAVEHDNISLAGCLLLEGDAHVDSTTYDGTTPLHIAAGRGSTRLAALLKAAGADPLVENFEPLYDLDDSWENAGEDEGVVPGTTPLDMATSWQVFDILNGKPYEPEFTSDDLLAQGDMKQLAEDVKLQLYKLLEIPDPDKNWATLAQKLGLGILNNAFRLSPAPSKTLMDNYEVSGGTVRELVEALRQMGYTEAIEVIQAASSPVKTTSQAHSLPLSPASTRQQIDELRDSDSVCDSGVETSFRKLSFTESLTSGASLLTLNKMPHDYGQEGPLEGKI
Signal transducer and activator of transcription 3 (Homo sapiens), sequence (P40763 whole entry, looked up): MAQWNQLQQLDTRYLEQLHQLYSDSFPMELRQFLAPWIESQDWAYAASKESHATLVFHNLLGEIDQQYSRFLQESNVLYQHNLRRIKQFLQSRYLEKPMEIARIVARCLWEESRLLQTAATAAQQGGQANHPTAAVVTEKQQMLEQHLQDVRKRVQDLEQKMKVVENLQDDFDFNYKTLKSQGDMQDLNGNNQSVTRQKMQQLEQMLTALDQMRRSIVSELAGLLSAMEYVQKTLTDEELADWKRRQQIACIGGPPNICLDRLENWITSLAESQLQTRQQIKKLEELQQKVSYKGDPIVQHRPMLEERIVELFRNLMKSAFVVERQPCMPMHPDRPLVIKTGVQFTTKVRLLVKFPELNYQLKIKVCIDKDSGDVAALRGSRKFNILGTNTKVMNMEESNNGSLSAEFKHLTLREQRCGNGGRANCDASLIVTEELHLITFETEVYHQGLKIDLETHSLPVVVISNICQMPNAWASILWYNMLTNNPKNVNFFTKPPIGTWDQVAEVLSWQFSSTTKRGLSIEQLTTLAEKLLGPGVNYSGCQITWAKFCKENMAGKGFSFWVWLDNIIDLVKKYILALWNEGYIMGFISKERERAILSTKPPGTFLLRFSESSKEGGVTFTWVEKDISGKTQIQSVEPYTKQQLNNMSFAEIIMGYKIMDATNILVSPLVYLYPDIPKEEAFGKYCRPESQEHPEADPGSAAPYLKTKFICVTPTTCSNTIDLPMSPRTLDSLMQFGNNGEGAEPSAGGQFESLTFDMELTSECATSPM
Cellular tumor antigen p53 (Homo sapiens), sequence (P04637 whole entry, looked up): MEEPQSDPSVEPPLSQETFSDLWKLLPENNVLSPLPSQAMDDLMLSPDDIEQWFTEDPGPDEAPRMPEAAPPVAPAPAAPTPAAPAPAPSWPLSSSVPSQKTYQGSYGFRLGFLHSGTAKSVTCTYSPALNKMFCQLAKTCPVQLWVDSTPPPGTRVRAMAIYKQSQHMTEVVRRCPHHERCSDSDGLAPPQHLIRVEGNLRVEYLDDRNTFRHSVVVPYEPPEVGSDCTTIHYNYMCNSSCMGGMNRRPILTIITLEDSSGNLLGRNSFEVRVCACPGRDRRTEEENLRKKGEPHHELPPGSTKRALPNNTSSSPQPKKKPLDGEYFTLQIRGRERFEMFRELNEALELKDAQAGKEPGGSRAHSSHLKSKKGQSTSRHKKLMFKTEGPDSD
Nuclear factor erythroid 2-related factor 2 (Homo sapiens), sequence (Q16236 whole entry, looked up): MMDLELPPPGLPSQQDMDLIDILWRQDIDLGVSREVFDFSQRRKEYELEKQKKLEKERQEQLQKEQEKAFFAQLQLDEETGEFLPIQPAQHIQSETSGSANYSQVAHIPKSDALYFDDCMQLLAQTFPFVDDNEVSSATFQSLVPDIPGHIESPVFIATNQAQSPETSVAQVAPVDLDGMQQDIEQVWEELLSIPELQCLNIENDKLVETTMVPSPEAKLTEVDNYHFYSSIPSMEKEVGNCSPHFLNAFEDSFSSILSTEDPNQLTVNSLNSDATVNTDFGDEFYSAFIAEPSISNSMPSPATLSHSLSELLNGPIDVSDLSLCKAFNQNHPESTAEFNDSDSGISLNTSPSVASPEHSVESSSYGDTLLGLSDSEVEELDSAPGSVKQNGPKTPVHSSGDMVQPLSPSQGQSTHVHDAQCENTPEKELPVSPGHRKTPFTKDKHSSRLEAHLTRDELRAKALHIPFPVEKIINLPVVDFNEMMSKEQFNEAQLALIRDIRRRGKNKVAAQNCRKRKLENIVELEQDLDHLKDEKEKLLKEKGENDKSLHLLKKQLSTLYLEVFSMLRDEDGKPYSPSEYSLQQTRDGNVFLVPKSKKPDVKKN

As to `CCCCN1C(=O)[C@@H]([C@H](O)C2CCCCC2)NC(=O)C12CCN(Cc1ccc(Oc3ccc(C(=O)O)cc3)cc1)CC2`, the result in assay [1], in assay [13] and in assay [15] was inactive. Also, the AC50 in assay [2] is 3.88 µM (active); in [3], 2.98 µM (active); in [4], 1.72 µM (active); in [5], 2.61 µM (active); in assay [6] it was 4.6 µM (active); in assay [7], 2 µM (active). Besides, the AC50 in [8] is 1.56 µM (active); in assay [9], 3.21 µM (active); in assay [10], 1.92 µM (active); in assay [11], 3.91 µM (active); in assay [12], 0.34 µM (active); in assay [14], 6.08 µM (active). In addition, the AC50 is 2.79 µM (active) in [16], 10 µM (active) in assay [17] and 3.25 µM (active) in assay [18].
Take `OC(CCl)CCl`: the call in [1], in assay [2], in [3], in assay [4], in assay [5] and in assay [6] was inactive. Moreover, the compound was classed as inactive in assay [7], in assay [8], in assay [9], in [10], in [11] and in assay [12]. Besides, the result in [13], in assay [14], in [15], in [16], in assay [17] and in assay [18] was inactive.
On to `CCCCCCCCCC`, for which the outcome in assay [1], in assay [2], in [3], in [4], in assay [5] and in assay [6] was inactive. Further, the outcome in assay [7], in [8], in assay [9], in assay [10], in [11] and in assay [12] was inactive. Also, the compound was called inactive in assay [13], in [14], in [15], in assay [16], in assay [17] and in [18].
Regarding `CNC(C)=O`, the result in assay [2], in assay [3], in [4], in [5], in assay [6] and in assay [7] was inactive. Besides, the call in assay [8], in assay [9], in assay [10], in [11], in [19] and in [12] was inactive. Besides, the outcome in assay [13], in assay [14], in assay [16], in assay [17] and in [18] was inactive.
